Here are results for 39 compounds from ChEMBL document CHEMBL4513146, “CO-ADD screening of Karazin Kharkiv National University (Ukraine) compounds”.

Molecules are shown by their SMILES. Results with a measured potency or affinity are listed apart.

For this assay, the system named is Cryptococcus neoformans. Particulars: Concentration 32 ug.mL-1; ASSAY_TEST Inhibition of Fungal Growth; detection method Resazurin; Absorption (OD600-OD570); plate type 384well; NBS; CORNING #3640. (Alamar Blue is a resazurin reagent that responds to reducing activity.)
Broadly, the Inhibition is the drop in the measured response relative to a control, in per cent. Consider `Cc1cc2nn(CC(=O)NCc3ccco3)c(=O)n2c(Nc2ccc(C)c(F)c2)n1`, for which the Inhibition is -7.03%. As for `CCOc1ccc(-n2ccn3c(SCC(=O)c4ccc(F)cc4)nnc3c2=O)cc1`, the figure is -5.27%; as for `COc1ccc(NC(=O)Cn2nc3c4cc(-c5ccc(C)c(C)c5)nn4ccn3c2=O)cc1OC`, -30.03%; as for `O=C(Cn1nc2c(SCc3ccccc3)nccn2c1=O)NCc1ccc(Cl)cc1`, -17.24%.

With `Cc1ccc(NC(=O)Cn2nc3c(Oc4ccccc4)nccn3c2=O)c(Cl)c1`, the Inhibition is recorded as -4%. As for `O=C(Cn1nc2c3sc(N4CCCC4)nc3ncn2c1=O)Nc1cccc(Br)c1`, the figure is -10.95%; as for `Cc1ccc(NC(=O)Cn2nc3c(Sc4ccccc4)nccn3c2=O)c(Br)c1`, -9.68%; as for `COc1cccc(Oc2nccn3c(=O)n(CC(=O)Nc4ccc(OC)c(Cl)c4)nc23)c1`, -8.33%. The result for `CC(C)c1nnc2c(SCC(=O)Nc3ccccc3Br)nc3ccccc3n12` reads -6.3%. The result for `COC(=O)c1ccccc1NC(=O)Cn1nc2c(Oc3cccc(OC)c3)nccn2c1=O` reads -7.59%; that for `CCN(C(=O)Cn1nc2cc(C)nc(Nc3ccc(C)c(F)c3)n2c1=O)c1ccccc1`, -6.91%; that for `Cc1cc(C)cc(N(Cc2c(F)cccc2Cl)S(=O)(=O)c2cccn3cnnc23)c1`, -5.6%. With `CC(C)c1ccc(NC(=O)Cn2nc3c(N4CCCC4)nccn3c2=O)cc1`, the Inhibition is recorded as -12.68%. For `CCc1ccc(N(Cc2ccc(F)cc2)S(=O)(=O)c2cccn3c(CC)nnc23)cc1`, the Inhibition was -7.64%. As for `O=C(NCc1ccccc1)c1ccc2nn(CC(=O)N3CCN(c4ccc(F)cc4)CC3)c(=O)n2c1`, the figure is -7.39%; as for `COc1ccc(NC(=O)Cn2nc3ccc(SCc4ccc(Cl)cc4)nn3c2=O)cc1`, -13.57%. The result for `O=C(CSc1nnc2c(=O)n(-c3ccc(F)cc3)ccn12)N1CCN(c2ccc(F)cc2)CC1` reads -6.2%. As for `Cc1ccc2c(c1)N(C(=O)Cn1nc3ccc(S(=O)(=O)C(C)(C)C)nn3c1=O)CCO2`, the Inhibition is given as -14.77%. The result for `COc1cccc(CNC(=O)Cn2nc3c4cc(-c5cc(C)ccc5C)nn4ccn3c2=O)c1OC` reads -13.57%.

For the compound `COc1cccc(N(Cc2ccc(F)cc2)S(=O)(=O)c2ccc3nncn3c2)c1`, the Inhibition is -15.36%. `Cc1ccc(NC(=O)Cn2c(=O)c3nnc(C(C)C)n3c3ccccc32)cc1C`: the Inhibition was -12.38%. The result for `O=C(CSc1nc2ccccc2n2cnnc12)NCc1ccccc1Cl` reads -14.6%; that for `CCc1nnc2c(=O)n(CC(=O)Nc3cccc(C#N)c3)c3ccccc3n12`, -28.04%. Regarding `Cc1ccc(C)c(Cn2nc3c(=O)n(-c4ccc(C)c(C)c4)ccn3c2=O)c1`, the Inhibition was -10.52%.

On to `Cc1cc2nn(CC(=O)N3CCOCC3)c(=O)n2c(Nc2ccc(C)c(F)c2)n1`, for which the Inhibition is -5.57%. As for `CCCc1nnc2c(=O)n(CC(=O)Nc3cccc(C#N)c3)c3ccccc3n12`, the figure is -17.76%.

On to `COc1ccc(-c2cc3c4nnc(SCC(=O)Nc5ccc(C)c(F)c5)n4ccn3n2)cc1`, for which the Inhibition is -5.86%. The result for `COC(=O)c1ccccc1NC(=O)Cn1nc2c3cc(-c4ccc(OC)cc4)nn3ccn2c1=O` reads -26.84%; that for `CCCCn1c(=O)c2sccc2n2c(=O)n(CC(=O)NC(C)CC)nc12` (centres undefined), -15.7%; that for `COc1ccc(NC(=O)Cn2nc3ccc(-c4ccccc4)nn3c2=O)cc1OC`, 0.88%. As for `Cc1ccc(NC(=O)Cn2nc3c4cc(-c5ccc(Cl)cc5)nn4ccn3c2=O)cc1F`, the figure is -19.64%; as for `CCOC(=O)c1ccccc1NC(=O)Cn1nc2c(Sc3ccccc3)nccn2c1=O`, -6.53%; as for `C=Cc1ccc(CSc2nnc3c(=O)n(-c4ccc(F)cc4)ccn23)cc1`, -8.26%. As for `O=c1c2sccc2n2c(=O)n(Cc3ccc(Cl)cc3)nc2n1Cc1cccs1`, the figure is -17.8%. In the case of `O=C(Cn1nc2ccc(-c3ccccc3)nn2c1=O)Nc1ccc(Cl)c(C(F)(F)F)c1`, the Inhibition is on record as -8.29%. On to `COc1ccc(NC(=O)CSc2nnc3ccc(C(=O)Nc4cccc(F)c4)cn23)cc1`, for which the Inhibition is listed as -2.63%. The result for `O=C(CCc1nnc2c(N3CCCCC3)nc3ccccc3n12)NCc1ccccc1Cl` reads -16.16%; that for `COc1ccc(-c2cc3c4nnc(SCC(=O)NCc5ccccc5Cl)n4ccn3n2)cc1`, -22.52%. The result for `Cc1ccc(CN(c2ccccc2)S(=O)(=O)c2ccc3nncn3c2)cc1` reads -7.34%.
